Values joined by “and” are separate entries in the source; they are usually repeats but may differ in a detail not shown here. Identical values can stand only once. Inconclusive results are not listed. A structure can be active in one record and inactive in another. Active and inactive are the calls of the source. Unless noted, calls come from the whole dose curve; as a rule, active = well fitted curve in the direction sought with a large enough effect; inconclusive = small, poorly fitted or top-dose-only effect, or another doubt; inactive = no such curve, though single readings can be large; an effect the other way counts as inactive or inconclusive.

A short description of assay [1]: qHTS to identify inhibitors of the type 1 interferon - major histocompatibility complex class I in skeletal muscle: primary screen against the NCATS Mechanism Interrogation Plate v5.0 (MIPE) Libary (AID 1347411). Note: nearly all actives have a fitted effect of over 65% in size. Note: potency is the fitted concentration of half-maximal effect. The gist of the method: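 HLA-B HiBit myoblasts, dexamethasone-free medium + 4 ng/ml IFN-b, 24 h compound, 11-pt 1:3 from 46 uM final. Readout: Nano-Glo HiBiT lytic luminescence after 10 min lysis, RT.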

The nature of assay [2]: Validation qHTS assay for inhibitors of Activation Induced Cytidine Deaminase (AID): UDG Counterscreen signal (AID 1347427). In short, it runs like this: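 Fluorescence at 560 nm excitation, 665 nm emission reports UDG signal after 250 mM NaOH (2x) addition and 30 min. Enzymes (AID 1 uM, UDG 2 U/mL, at 4/3x) preincubated 10 min with compound, then 4 h with 4x 250 nM DJC20/DJC23 substrate at room temperature.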
(In general: qHTS replaces the single test concentration by a dilution series.)

The target in assay [3] is Single-stranded DNA cytosine deaminase (Homo sapiens) (UniProt Q9GZX7). The assay can be described thus: Validation qHTS assay for inhibitors of Activation Induced Cytidine Deaminase (AID): AID signal (AID 1347429). The gist of the method: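 AID+UDG coupled FRET deamination; cpds up to 114 uM final; DJC20/DJC23 substrate, 4 hr RT; NaOH stop, 30 min RT; read Ex 540/Em 590.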
Single-stranded DNA cytosine deaminase (Homo sapiens), sequence (Q9GZX7 whole entry, looked up): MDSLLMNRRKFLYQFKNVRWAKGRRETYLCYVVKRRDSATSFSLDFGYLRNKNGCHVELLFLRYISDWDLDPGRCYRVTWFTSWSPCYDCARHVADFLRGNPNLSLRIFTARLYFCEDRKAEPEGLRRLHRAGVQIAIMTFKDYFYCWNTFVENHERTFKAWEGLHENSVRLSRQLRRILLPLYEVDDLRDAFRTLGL

Assay [4] is described as follows: Primary qHTS for inhibitors of La Crosse Virus (LACV) - induced cell death in SH-SY5Y cells (AID 1508616).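 Note: top concentration of the series differs between compounds; higher means more rescue of cells from virus-induced death.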 The gist of the method:
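Cytopathicity rescue screen: compounds pinned onto SH-SY5Y cells, which are then infected with LACV (MOI 0.01) and held 6 days at 37C. Percent activity is scaled between infected DMSO control and uninfected DMSO control.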

Assay [5] has as its target Calcium and integrin-binding protein 1 (Homo sapiens) (UniProt Q99828). Put plainly: Validation qHTS for Identification of Calcium Integrin Binding protein 1 (CIB1) Competitor (AID 1508618). In short, it runs like this: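 Displacement of FITC-alphaIIb peptide (100 nM) from CIB1-GST (1 uM) is monitored by polarization in quantitative HTS format; buffer carries 5 mM CaCl2 and 125 mM NaCl at pH 7.4, incubations are at room temperature.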

The target is the same in assay [6]. The assay can be described thus: Primary qHTS for Identification of Calcium Integrin Binding Protein 1 (CIB1) Competitor (AID 1508620).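 Note: GST tagged CIB1 binding a fluorescein labelled alphaIIb integrin peptide tracer; top concentration of the series differs between compounds.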 In short, it runs like this:
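CIB1-GST (1 uM final) and compound incubated 15 min at room temperature before adding FITC-alphaIIb peptide tracer (100 nM final). Competition for binding read by fluorescence polarization (ex 480, em 540) after another 15 min at room temperature.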

A short description of assay [7]: Primary qHTS for small molecule stabilizers of the endoplasmic reticulum resident proteome: Secreted ER Calcium Modulated Protein (SERCaMP) assay (AID 1508630). In short, it runs like this: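 The SH-SY5Y reporter protocol was run at 3 concentrations up to 38.3 uM (primary) or 11 concentrations (follow-up): 16 h compound, 100 nM thapsigargin for 4 h, then extracellular luciferase luminescence.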

The target in another assay is Papain (Carica papaya) (UniProt P00784). The assay can be described thus: Primary qHTS assay for inhibitors of the protease papain (AID 1645873).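 Note: papain turnover of Z-FR-AMC read as the AMC fluorescence gain over 10 min; series mostly up to about 50 µM.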
Papain (Carica papaya), sequence (P00784 whole entry, looked up, the tested form may be a part): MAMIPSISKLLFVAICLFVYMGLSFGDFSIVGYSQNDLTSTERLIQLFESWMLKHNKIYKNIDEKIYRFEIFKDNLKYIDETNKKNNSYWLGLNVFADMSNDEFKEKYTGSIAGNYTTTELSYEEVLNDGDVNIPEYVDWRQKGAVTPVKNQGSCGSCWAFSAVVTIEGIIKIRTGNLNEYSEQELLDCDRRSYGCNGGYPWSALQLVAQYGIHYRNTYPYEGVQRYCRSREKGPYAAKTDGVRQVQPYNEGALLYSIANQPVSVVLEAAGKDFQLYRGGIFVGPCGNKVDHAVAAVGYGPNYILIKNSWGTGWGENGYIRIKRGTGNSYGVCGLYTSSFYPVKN
Assay [8] is described as follows: Primary qHTS for inhibitors of nuclear receptor binding SET domain protein 2 (NSD2) in an isogenic RCH-ACV NSD2 p.E1099K mutant (9B) (AID 1645876). Note: nearly all actives have a fitted effect of over 70% in size. Note: potency is the fitted concentration of half-maximal effect.
Assay [9] deals with Protein phosphatase 1D (Homo sapiens) (UniProt O15297). Put plainly: Rhodamine-PBP qHTS Assay for Modulators of WT P53-Induced Phosphatase 1 (WIP1) (AID 1347425). The gist of the method:
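5 nM WIP1 + 10 uM Rh-PBP, 50 mM Tris pH 7.5, 30 mM MgCl2, 1 mM TCEP, 0.1 mM EGTA, BSA; cpds pinned, 1 hr RT; + 10 uM phosphopeptide; fluorescence 1-min reads x 11 min; delta = f1 - f0.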

Assay [10] deals with Cytochrome P450 2D6 (Homo sapiens) (UniProt P10635). The assay can be described thus: Cytochrome P450 family 2 subfamily D member 6 (CYP2D6) small molecule antagonists: luciferase biochemical (cell-free) qHTS assay (AID 1645840; active = well fitted curve in the direction sought with a large enough effect in the repeat runs; an effect the other way counts as inactive or inconclusive; note: nearly all actives have a fitted effect of over 55% in size; note: potency is the fitted concentration of half-maximal effect). In short, it runs like this: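 P450-Glo CYP2D6 system: proluciferin substrate converted by enzyme to luciferin, read by luminescence proportional to activity. Enzyme-substrate mix with compound 10 min at room temperature, then NADPH regeneration 1 h before detection reagent.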
Cytochrome P450 2D6 (Homo sapiens), sequence (P10635 whole entry, looked up): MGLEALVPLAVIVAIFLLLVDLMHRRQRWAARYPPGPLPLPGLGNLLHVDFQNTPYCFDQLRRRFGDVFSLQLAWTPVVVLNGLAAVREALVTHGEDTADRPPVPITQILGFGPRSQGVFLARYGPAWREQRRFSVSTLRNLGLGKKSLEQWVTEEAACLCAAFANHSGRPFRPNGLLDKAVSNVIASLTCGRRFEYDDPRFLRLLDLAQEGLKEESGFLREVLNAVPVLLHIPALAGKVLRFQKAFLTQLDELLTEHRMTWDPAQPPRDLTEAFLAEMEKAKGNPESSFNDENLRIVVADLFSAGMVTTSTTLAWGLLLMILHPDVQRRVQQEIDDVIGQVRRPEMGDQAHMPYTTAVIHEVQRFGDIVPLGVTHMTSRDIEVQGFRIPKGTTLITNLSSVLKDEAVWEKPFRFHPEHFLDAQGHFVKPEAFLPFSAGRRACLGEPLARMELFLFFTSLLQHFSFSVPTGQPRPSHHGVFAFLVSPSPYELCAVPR

Assay [11] concerns the target Cytochrome P450 2C9 (Homo sapiens) (UniProt P11712). Put plainly: Cytochrome P450 family 2 subfamily C member 9 (CYP2C9) small molecule antagonists: luciferase biochemical (cell-free) qHTS assay (AID 1645842; active = well fitted curve in the direction sought with a large enough effect in the repeat runs; an effect the other way counts as inactive or inconclusive; note: potency is the fitted concentration of half-maximal effect; nearly all actives have a fitted effect of over 55% in size). In short, it runs like this:
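P450-Glo CYP2C9 system: proluciferin substrate with enzyme in mix containing 0.4% BSA, 10 min at room temperature, then NADPH regeneration solution added and incubated 1 h at 37C. Detection reagent stopped reaction; luminescence read after 20 min as RLU.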

Assay [12] has as its target Protein phosphatase 1D (Homo sapiens) (UniProt O15297). Put plainly: RapidFire Mass Spectrometry qHTS Assay for Modulators of WT P53-Induced Phosphatase 1 (WIP1) (AID 1347424).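 Note: amount of dephosphorylated VEPPL-S-QETFS peptide product formed by WIP1; series mostly up to about 63 µM.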 In short, it runs like this:
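RapidFire mass spectrometry measured dephosphorylated peptide after 5 min room-temperature reaction of 2 uM VEPPL-pS-QETFS with 10 nM WIP1 (50 mM Tris-HCl pH 7.5, 30 mM MgCl2, 0.1 mM EGTA, BSA), following 1 hr compound preincubation; 1 uM isotope-labelled product standard.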

In assay [13] the target is N-terminal Xaa-Pro-Lys N-methyltransferase 1 (Homo sapiens) (UniProt Q9BV86). The assay can be described thus: Confirmatory qHTS for Inhibitors of N-terminal methyltransferase 1 (NTMT1): MTaseGlo Assay (AID 1645874). Note: nearly all actives have a fitted effect of over 65% in size. Note: potency is the fitted concentration of half-maximal effect. The gist of the method:
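Enzyme mix (125 nM NTMT1, 100 uM SAM) + compound, 15 min RT; + 1 uM SPKRIA, 30 min RT, dark; MTase-Glo reagent 30 min, detection solution 30 min; luminescence. % inhibition vs no-enzyme/DMSO controls, 4-parameter Hill fit.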

The nature of assay [14]: A High-Content qHTS Against Drug Library for the Identification of Small Molecules that Inhibit DYT1 Early Onset Primary Dystonia-Associated Cell Pathology (AID 1645839; calls by dose curve; note: series mostly up to about 46 µM). In short, it runs like this: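 High-content imaging quantified EGFP-TorsinA mislocalization in HEK293-derived cells inducibly expressing DYT1 mutant torsinA, after 48 h exposure to compound given together with tetracycline induction. Cell count served as a toxicity channel alongside %pathology.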

Assay [15] addresses Cytochrome P450 3A4 (Homo sapiens) (UniProt P08684). The assay can be described thus: Cytochrome P450 family 3 subfamily A member 4 (CYP3A4) small molecule antagonists: luciferase qHTS assay (AID 1645841; active = well fitted curve in the direction sought with a large enough effect in the repeat runs; an effect the other way counts as inactive or inconclusive; note: potency is the fitted concentration of half-maximal effect; nearly all actives have a fitted effect of over 45% in size). In short, it runs like this: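 Luminescent CYP3A4 activity readout: compounds plus enzyme-substrate mix 10 min at room temperature, reaction started with NADPH regenerating system for 1 h, stopped with detection reagent, read after 20 min. Ketoconazole served as control.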

Cytochrome P450 2C9 (Homo sapiens), sequence (P11712 whole entry, looked up): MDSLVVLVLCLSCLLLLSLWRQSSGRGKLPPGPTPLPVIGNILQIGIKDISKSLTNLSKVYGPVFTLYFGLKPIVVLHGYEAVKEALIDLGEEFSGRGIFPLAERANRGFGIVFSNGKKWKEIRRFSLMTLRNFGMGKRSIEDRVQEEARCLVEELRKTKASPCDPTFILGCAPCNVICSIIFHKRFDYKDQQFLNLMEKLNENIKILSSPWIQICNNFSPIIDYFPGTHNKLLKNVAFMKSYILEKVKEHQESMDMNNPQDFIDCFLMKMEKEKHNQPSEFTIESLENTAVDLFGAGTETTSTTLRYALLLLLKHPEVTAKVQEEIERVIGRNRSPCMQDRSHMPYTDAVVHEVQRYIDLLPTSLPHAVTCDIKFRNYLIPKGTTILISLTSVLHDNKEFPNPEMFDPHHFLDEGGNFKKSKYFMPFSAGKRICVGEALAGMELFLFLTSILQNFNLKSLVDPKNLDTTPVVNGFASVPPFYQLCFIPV
Protein phosphatase 1D (Homo sapiens), sequence (O15297 whole entry, looked up): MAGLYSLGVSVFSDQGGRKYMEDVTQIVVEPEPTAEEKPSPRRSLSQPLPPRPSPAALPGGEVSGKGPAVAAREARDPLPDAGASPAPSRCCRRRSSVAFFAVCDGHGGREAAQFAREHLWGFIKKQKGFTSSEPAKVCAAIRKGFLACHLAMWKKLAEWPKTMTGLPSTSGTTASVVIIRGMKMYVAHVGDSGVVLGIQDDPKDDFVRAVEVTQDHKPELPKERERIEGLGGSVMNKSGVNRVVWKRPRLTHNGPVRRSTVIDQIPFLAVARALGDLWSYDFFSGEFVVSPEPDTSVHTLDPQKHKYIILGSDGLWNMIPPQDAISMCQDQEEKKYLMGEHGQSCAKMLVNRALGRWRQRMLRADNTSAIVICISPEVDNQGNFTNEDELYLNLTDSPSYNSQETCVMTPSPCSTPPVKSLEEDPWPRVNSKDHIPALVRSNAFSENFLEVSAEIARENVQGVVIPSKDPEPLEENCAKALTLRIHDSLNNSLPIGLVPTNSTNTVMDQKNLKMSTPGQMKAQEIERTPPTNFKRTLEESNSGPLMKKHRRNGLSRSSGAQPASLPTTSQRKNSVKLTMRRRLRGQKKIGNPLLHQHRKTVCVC
Calcium and integrin-binding protein 1 (Homo sapiens), sequence (Q99828 whole entry, looked up): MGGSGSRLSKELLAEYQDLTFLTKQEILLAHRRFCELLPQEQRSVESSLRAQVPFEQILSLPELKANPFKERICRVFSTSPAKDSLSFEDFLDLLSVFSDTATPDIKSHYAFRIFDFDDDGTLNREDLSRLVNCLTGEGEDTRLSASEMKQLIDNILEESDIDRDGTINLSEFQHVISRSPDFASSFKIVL
N-terminal Xaa-Pro-Lys N-methyltransferase 1 (Homo sapiens), sequence (Q9BV86 whole entry, looked up): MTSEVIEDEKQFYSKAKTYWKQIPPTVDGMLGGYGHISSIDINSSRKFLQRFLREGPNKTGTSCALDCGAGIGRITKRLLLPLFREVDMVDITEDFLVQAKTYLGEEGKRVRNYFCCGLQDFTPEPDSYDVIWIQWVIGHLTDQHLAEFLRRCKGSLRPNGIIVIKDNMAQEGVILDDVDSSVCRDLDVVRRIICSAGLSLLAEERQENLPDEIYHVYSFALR
Cytochrome P450 3A4 (Homo sapiens), sequence (P08684 whole entry, looked up): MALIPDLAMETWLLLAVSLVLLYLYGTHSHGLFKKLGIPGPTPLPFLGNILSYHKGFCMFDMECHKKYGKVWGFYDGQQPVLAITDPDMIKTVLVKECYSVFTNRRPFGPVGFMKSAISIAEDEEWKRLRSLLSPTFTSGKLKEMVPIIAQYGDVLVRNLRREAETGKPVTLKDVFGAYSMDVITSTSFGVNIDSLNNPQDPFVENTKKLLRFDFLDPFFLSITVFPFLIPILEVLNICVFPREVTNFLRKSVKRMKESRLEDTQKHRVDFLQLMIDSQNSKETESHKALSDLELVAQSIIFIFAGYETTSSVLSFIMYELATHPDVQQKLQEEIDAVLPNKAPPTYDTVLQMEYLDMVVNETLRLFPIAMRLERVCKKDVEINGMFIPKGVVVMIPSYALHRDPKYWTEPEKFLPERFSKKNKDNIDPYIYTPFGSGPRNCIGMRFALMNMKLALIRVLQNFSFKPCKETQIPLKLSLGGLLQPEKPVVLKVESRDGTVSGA

Turning to `Cc1cccc(-c2[nH]c(C(C)(C)C)nc2-c2ccc3nccnc3c2)n1`, the Potency result (in [1]; in assay [3]; in [5]; in assay [7]; with Papain (Carica papaya)) was “inactive” each time. For the same molecule, the outcome in [2], in assay [4] and in assay [6] was inactive. Further, the Potency in [8] was 13.2 µM (active) and 5.8 µM (active).

As for `Cc1ccc(-n2nc(C(C)(C)C)cc2NC(=O)Nc2ccc(OCCN3CCOCC3)c3ccccc23)cc1`, the Potency entry in [1] and in assay [7] was “inactive” each time. Besides, the call in assay [9] and in assay [4] was inactive. Further, the Potency was 4.9 µM (active) in assay [10]; 9.77 µM (active) in [11]; 23.7 µM (active) and inactive in assay [8].

For `NC(=O)c1ccc(-c2nc(-c3ccc4c(c3)OCO4)c(-c3ccccn3)[nH]2)cc1`, the Potency entry in assay [1] and in assay [7] was “inactive” throughout. In addition, in [6], the result was inactive.

`CN[C@@H](C)C(=O)N[C@H]1CCCC[C@H]2CC[C@@H](C(=O)N[C@@H](c3ccccc3)c3cn(CCCCc4ccc(CCCCn5cc([C@@H](NC(=O)[C@@H]6CC[C@@H]7CCCC[C@H](NC(=O)[C@H](C)NC)C(=O)N76)c6ccccc6)nn5)cc4)nn3)N2C1=O`: the Potency in assay [1] was 3.3 µM (active). For the same molecule, the outcome in assay [6] was inactive. Also, the Potency result in assay [7] was “inactive”.

Turning to `Cc1c(C)c2c(c(C)c1O)CCC(C)(COc1ccc(CC3SC(=O)NC3=O)cc1)O2` (stereo unspecified), the Potency result in [1] and in assay [7] was “inactive” in each case. Moreover, the result in assay [4] and in assay [6] was inactive. The Potency in assay [11] was 6.92 µM (active).

`Clc1ccc(Nc2nnc(Cc3ccncc3)c3ccccc23)cc1`: the Potency entry in assay [1], in assay [12], in assay [7] and in assay [13] was “inactive” throughout. In addition, the outcome in assay [4] and in assay [6] was inactive. Moreover, the Potency was 0.0174 µM (active) in assay [10]; 0.049 µM (active) in [11]; 15 µM (active) and 9.34 µM (active) in assay [8].

`CNC(=O)c1ccc(C)c(-n2c(C)cc(OCc3ccc(F)cc3F)c(Br)c2=O)c1`: in assay [1], the Potency entry was “inactive”. In assay [6], the result was inactive.

Take `CCCc1nc2c(C)cc(-c3nc4ccccc4n3C)cc2n1Cc1ccc(-c2ccccc2C(=O)O)cc1`: the Potency result in assay [1] and in assay [8] was “inactive” throughout. Besides, the outcome in [4] and in [6] was inactive. For the same molecule, the Potency in [11] is 8.71 µM (active).

For the molecule `C[C@]1(c2nc3c(C(N)=O)cccc3[nH]2)CCCN1`, the Potency entry in [1] is “inactive”. Besides, in assay [6], the result was inactive.

Take `CC(c1cc2ccccc2s1)N(O)C(N)=O` (stereo unspecified): the Potency entry in assay [1], in assay [14], in assay [10] and in [8] was “inactive” each time. Also, in assay [4], the call was inactive. Besides, the Potency in assay [15] was 13.8 µM (active).

On to `COc1ccc(-c2c(-c3ccc(O)cc3O)n[nH]c2C)cc1`, for which the Potency entry in assay [1], in [7] and in assay [8] was “inactive” in each case. Further, in assay [6], the outcome was inactive. Besides, the Potency is 4.47 µM (active) in assay [10] and 3.55 µM (active) in assay [11].

Consider `CCC(C)(C)C(=O)O[C@H]1C[C@@H](C)C=C2C=C[C@H](C)[C@H](CC[C@@H]3C[C@@H](O)CC(=O)O3)[C@H]21`, for which the Potency entry in [1], in assay [12] and in assay [7] was “inactive” in each case. In addition, the Potency in [8] is 8.33 µM (active).

For `CCC(C)N(C)C(=O)c1cc2ccccc2c(-c2ccccc2Cl)n1` (stereo unspecified), the Potency result (in assay [1]; in [3]; in [5]; in [7]; in the assay with Papain (Carica papaya)) was “inactive” throughout. In addition, the molecule was called inactive in assay [2] and in [4].

`O=C(O)CCc1ccc(NCc2cccc(Oc3ccccc3)c2)cc1`: the Potency result (in assay [1]; in assay [5]; in assay [7]; in the assay with Papain (Carica papaya); in [8]) was “inactive” throughout. In addition, the outcome in [6] was inactive.

On to `Nc1cccc(S(=O)(=O)N2CCCN(S(=O)(=O)c3ccc4c(c3)OCCO4)CC2)c1`, for which the Potency entry in assay [1] and in assay [7] was “inactive” in each case. Besides, in assay [6], the result was inactive.

On to `Nc1ncnc2nc(-c3ccc(N4CCOCC4)nc3)cc(-c3cccc(Br)c3)c12`, for which the Potency result in assay [1] and in assay [3] was “inactive” in each case. Besides, the result in assay [2] and in assay [4] was inactive. The Potency in [13] was 0.515 µM (active).

As for `CC(C)C[C@H](NC(=O)[C@@H](O)[C@H](N)Cc1ccccc1)C(=O)O`, the Potency entry (in assay [1]; in [3]; in assay [5]; in assay [7]; with Papain (Carica papaya); in assay [8]) was “inactive” each time. In addition, the call in assay [2], in assay [4] and in assay [6] was inactive.

The record behind these values is PubChem BioAssay (NCATS).
